The structures appear in SMILES notation.

In this test the target is Glucose transporter (Leishmania mexicana) (UniProt O61059). Put plainly: ST_JUDE_LEISH: Cytotoxicity at 2uM final concentration against transgenic Leishmania Mexicana promastigotes LmGT2 that are glucose transport deficient and complemented with the L. Mexicana glucose transporter 2. Activity is measured by DNA content using SYBR green in vitro. The test is classed as functional.
For the compound `Cc1cccc(C(=O)Nc2ccnc(N3CCC(N(C)Cc4cccc(C#N)c4)CC3)c2)c1`, the inhibition was 4.5%.

With `Cc1cccc2nc(-c3cccc(-c4ccc(NC(=O)Nc5ccc(Cl)cc5)cc4)c3)[nH]c12`, the inhibition was -3.06%.

As to `CCOC(=O)N1CCN(CCCNc2c3ccccc3nc3ccccc23)CC1`, the inhibition worked out at 1.91%.

Consider `CC(C)OC(=O)c1ccc(NC(=O)N[C@@H](Cc2ccc(O)cc2)C(=O)NC2CCC(CCN3C4CCC3c3ccccc34)CC2)cc1` (some centres undefined), for which the inhibition was 2.46%.

As to `Cc1ccc(Nc2nccc(Nc3ccc4c(C)n[nH]c4c3)n2)cc1F`, the inhibition came out at 1.7%.

For the compound `CNC(=O)c1cc(S(=O)(=O)Nc2ccc(OC)cc2)cs1`, the inhibition was 2.1%.

With `CCN(C)C(=O)n1ncc2c3c(N)nc(N)nc3ccc21`, the inhibition was determined as 2.18%.

With `NC(=O)C1CCN(Cc2cccc(-c3cccc(-c4nc5cc(F)ccc5[nH]4)c3)c2)CC1`, the inhibition was determined as 1.45%.

Regarding `CC(C)C(NC(=O)Cc1cccc2ccccc12)C(=O)Nc1cccc(C#N)c1` (centres undefined), the inhibition worked out at 2.76%.

Consider `Nc1nccc2ccc(-c3ccnc(NCc4cccnc4)n3)cc12`, for which the inhibition came to 11.2%.

Take `COc1ccc(CN2C(=S)N(Cc3ccccc3)C(=O)C2CC(=O)Nc2ccccc2)cc1OC` (centres undefined): the inhibition was -2.09%.

`Cc1ccc(Cn2nc(Cl)c(N3CCCNCC3)cc2=O)cc1NC(=O)Nc1ccc(-c2ccccc2)cc1`: the inhibition was -1.28%.

On to `COc1ccc2ccccc2c1CCCCN1CCN(CC(c2ccc(F)cc2)N2CCN(C3CCCC3)CC2)CC1` (centres undefined), for which the inhibition turned out to be 1.41%.

For the compound `COc1ccc(C=C2SC(=N)N(c3ccccc3OC)C2=O)cc1`, the inhibition worked out at 6.86%.

For the compound `Fc1ccc2[nH]c(-c3cccc(-c4ccc(CNCCN5CCNCC5)cc4)c3)nc2c1`, the inhibition is -0.74%.

In the case of `O=C(N[C@H]1CCN(Cc2ccc(OCCCN3CCCCC3)cc2)C1)c1cc(Cl)cc(Cl)c1`, the inhibition worked out at 2.29%.

`Oc1cc(Nc2ccnc3cc(-c4ccc(CN5CCCCC5)o4)c(Cl)cc23)c(Cl)cc1F`: the inhibition is 1.57%.

In the case of `COc1ccc2c(c1)CC(C)(C)NC2CCCCCCCCC1NC(C)(C)Cc2cc(OC)ccc21` (centres undefined), the inhibition is 0.77%.

In the case of `COc1cccc(C=NN=c2cc(C)[nH]c3ccccc23)c1`, the inhibition is 3.02%.

On to `Oc1ccc2ccccc2c1CNC1CCCCCC1`, for which the inhibition is 1.96%.

Consider `CCc1cn2c3c(cc(C(=O)N[C@@H](Cc4ccccc4)[C@H](O)CNC4CCOCC4)cc13)N(C(C)C)S(=O)(=O)CC2`, for which the inhibition worked out at 0.93%.

Consider `Oc1cc(Nc2ccnc3ccc(I)cc23)c(F)cc1Cl`, for which the inhibition was -1.45%.

In the case of `Cc1cccc2nc(-c3cccc(-c4ccc(NC(=O)c5c[nH]cn5)cc4)c3)[nH]c12`, the inhibition is -1.26%.

As for `Cc1cc(N[C@@H](Cc2ccccc2)C(=O)NC2CCCC2)nc(NCCOc2ccccc2)n1`, the inhibition was 2.19%.

For the origin of these results see ChEMBL document CHEMBL3433997, “St. Jude Leishmania screening dataset” (2016).
